In PubChem BioAssay AID602449 (Sanford-Burnham Center for Chemical Genomics, 2012) one finds inhibition data, which are given here for 78 compounds.

The structures appear in SMILES notation. Screen size: about 360,000 compounds; about 5,000 (1.4%) were called active.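 The calls were made as follows: active = inhibition of 50% or more, scaled per plate between neutral and stimulator controls; inactive = the rest.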 This excerpt belongs to a sample that is enriched for actives.

The nature of this assay: mitochondrial permeability transition pore inhibitors, primary screen, biochemical, isolated mouse mitochondria, absorbance (AID 602449).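 Also: 0% = DMSO wells given calcium and 100% = 1 mM EGTA wells.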 Conditions: Ca2+ swelling absorbance, 30 min, at 10 µM, hits give high values.
Consider `CN(C)CC/C=C1\c2ccccc2CSc2ccccc21`, for which the inhibition was 2.3% (inactive).

Take `O=C(Nc1ccc(Cl)cc1)c1csc([C@@H]2O[C@H](CO)[C@H](O)[C@H](O)[C@H]2O)n1`: the inhibition is -4.4% (inactive).

For `O=C(COc1ccc(S(=O)(=O)N2CCOCC2)cc1Cl)N1CCOCC1`, the inhibition is 0.5% (inactive).

Regarding `O=C(Nc1ccc(F)cc1)C1CCN(C(=O)c2ccc([N+](=O)[O-])cc2)CC1`, the inhibition is 0.6% (inactive).

Take `O=C(CCC(=O)N1CCCC1)Nc1ccc([N+](=O)[O-])cc1`: the inhibition was -1.4% (inactive).

As to `CC1=C(C/C=C(\C)CCCC(C)CCCC(C)CCCC(C)C)C(=O)c2ccccc2C1=O` (stereo not drawn), the inhibition is -2.2% (inactive).

In the case of `C/C(=N\N=C(N)N)c1ccc(Cl)cc1`, the inhibition was 2% (inactive).

`CCCCOc1ccc(CSC(=N)N)cc1[N+](=O)[O-]`: the inhibition is 112% (active).

For the compound `O=C1CCC(C(=O)OCC(=O)Nc2ccc(OC(F)F)cc2)=NN1`, the inhibition was -0.6% (inactive).

For the compound `COc1ccc(C(=O)C2CCCN(C(=O)c3cc(C)on3)C2)cc1F` (stereo not drawn), the inhibition is -1.4% (inactive).

`CC1(C)CC(=O)c2cc(OCC(=O)NCC3CCCO3)ccc2O1` (stereo not drawn): the inhibition is -1.4% (inactive).

In the case of `Cc1cc(NC(=O)OC(C)C)ccc1-c1ccc(NC(=O)OC(C)C)cc1C`, the inhibition was 0.8% (inactive).

Regarding `Cc1cccc(NC(=S)Nc2ccc(Br)cc2)c1`, the inhibition was 96.8% (active).

As for `COc1cc(N2CCCC2)c(OC)cc1/C=C(/C#N)c1cccc(Br)c1`, the inhibition was 1.4% (inactive).

In the case of `CC1(C(=O)NNC(=S)NCC2CCCO2)CC1(Cl)Cl` (stereo not drawn), the inhibition is -1.4% (inactive).

As to `O=C(Nc1ccc2cn[nH]c2c1)c1ccc(S(=O)(=O)N2CCOCC2)cc1`, the inhibition is -4.1% (inactive).

`O=S(=O)(NCC1OCCc2ccccc21)c1ccccc1` (stereo not drawn): the inhibition is 4.3% (inactive).

Take `N/C(=N\OC(=O)CCCC(=O)O)c1ncc(C(F)(F)F)cc1Cl`: the inhibition was -0.2% (inactive).

`Nn1cnnc1N/N=C/c1cc([N+](=O)[O-])c(Cl)cc1Cl`: the inhibition was 0.6% (inactive).

For the compound `COc1ccc(N2CC(C(=O)NCCN3C(=O)S/C(=C\c4cccnc4)C3=O)CC2=O)c(OC)c1` (stereo not drawn), the inhibition is -0.2% (inactive).

In the case of `CCC(C(=O)OC)n1cnc2scc(-c3ccc(C)cc3)c2c1=O` (stereo not drawn), the inhibition was 0.8% (inactive).

On to `OC(c1ccccc1)(c1ccccc1)C1CCN(CCCOc2ccccc2)CC1`, for which the inhibition was 4.5% (inactive).

In the case of `COc1cc2c3c(c1)/C(=C1/SC(=S)NC1=O)C(=O)N3C(C)(C)C=C2C`, the inhibition was 91.4% (active).

Turning to `O=C1CCCCC1Sc1ccc(Cl)cc1[N+](=O)[O-]` (stereo not drawn), the inhibition is -0.4% (inactive).

Regarding `O=C(N/N=C\c1cc(Br)c(Br)o1)C1COc2ccccc2O1` (stereo not drawn), the inhibition is 3.3% (inactive).

In the case of `COc1cc(C)c(Cl)cc1S(=O)(=O)n1ccnc1`, the inhibition is 0.5% (inactive).

On to `O=C(OCc1nc2ccccc2[nH]1)C1CCCCC1`, for which the inhibition was -0.1% (inactive).

As for `O=S(=O)(Nc1ccc(Oc2ncccn2)c(Cl)c1)c1ccc(F)cc1`, the inhibition was -1.6% (inactive).

Regarding `CC(=O)Nc1ccc(NS(=O)(=O)c2ccc3c(c2)NC(=O)CC(=O)N3)cc1`, the inhibition is -1.8% (inactive).

Turning to `O=C(NCc1ccc2c(c1)OCO2)C12CC3CC(CC(C3)C1)C2`, the inhibition was 3.7% (inactive).

For `COc1ccc(NS(=O)(=O)c2ccc(Oc3c(C#N)cccc3C#N)cc2)cc1`, the inhibition is 91.6% (active).

As to `COC(=O)[C@]12CCCCC=C1N(Cc1ccccc1)C(=O)[C@H](CC(=O)NCc1ccc(C)o1)C2`, the inhibition is -0.1% (inactive).

`CC1CCCC(C)N1C(=O)COC(=O)c1ccccc1C(=O)c1ccccc1` (stereo not drawn): the inhibition is -1.2% (inactive).

In the case of `COC(=O)c1cccc(-n2[nH]nnc2=S)c1`, the inhibition was 0.4% (inactive).

As for `CCCCNC(=O)CSc1nc2ccc(NC(=O)CSc3nnc(COc4ccccc4C)n3C)cc2s1`, the inhibition was 4.8% (inactive).

`C[C@H]1CN([C@@H](C)CO)C(=O)CCCn2cc(nn2)CO[C@@H]1CN(C)S(=O)(=O)c1ccccc1C#N`: the inhibition is -0.4% (inactive).

As to `CC1=NC2(CCCc3c2no[n+]3[O-])N(O)C1(C)C` (stereo not drawn), the inhibition was 0.8% (inactive).

Take `Cn1c2c(c(=O)n(C)c1=O)C(c1cccc(F)c1)C(C#N)=C(N)O2` (stereo not drawn): the inhibition is 1.8% (inactive).

With `Cn1c(N2CCOCC2)c(C=O)c2ccccc21`, the inhibition was -0.1% (inactive).

Take `Cc1cc(C)c(C)c(S(=O)(=O)Nc2cccnc2)c1C`: the inhibition was 1.4% (inactive).

With `Cc1nc2scc(-c3cccs3)c2c(=O)n1N`, the inhibition was -3.1% (inactive).

Consider `CCOc1ccc(OCC(=O)Nc2c3c(nn2C(C)(C)C)CS(=O)(=O)C3)cc1`, for which the inhibition is 1.2% (inactive).

In the case of `CCCCN1C(=O)C(=O)N(CC(=O)Nc2cccc(C(C)=O)c2)C1=O`, the inhibition was 0.4% (inactive).

As to `O=C(Nc1ccc2ccccc2c1)Nc1ccc2snnc2c1`, the inhibition is 99.8% (active).

For the compound `O=c1c2ccccc2nc2n1C(CSCc1ccccc1)CS2` (stereo not drawn), the inhibition was 52.1% (active).

As for `CCC(C)NC(=O)c1ccccc1NC(=O)c1ccccc1N(C)S(C)(=O)=O` (stereo not drawn), the inhibition was 0.4% (inactive).

For the compound `CCOC(=O)N1CCN(C(=O)Cc2ccc(-n3c(=S)[nH]c4ccccc4c3=O)cc2)CC1`, the inhibition is -1.2% (inactive).

Turning to `Cc1ccc(C)c(S(=O)(=O)N2CCN(CC(=O)Nc3ccc([N+](=O)[O-])cc3)CC2)c1`, the inhibition is 7.1% (inactive).

Turning to `COc1ccc(C(=O)COC(=O)CN2C(=O)C3CC=CCC3C2=O)c(OC)c1` (stereo not drawn), the inhibition is -2.3% (inactive).

Take `CCOC(=O)N1CCN(C(=O)c2nn(-c3ccc(C)cc3)c(=O)c3c2c2ccccc2n3C)CC1`: the inhibition is 11.3% (inactive).

With `Cn1nccc1NC(=O)Nc1ccc(OC(F)(F)F)cc1`, the inhibition was 60.1% (active).

On to `CSc1nsc(SCC(=O)Nc2cc(C(=O)O)ccc2C)n1`, for which the inhibition is -0.5% (inactive).

In the case of `CSCc1cc(N(C)C)nc(SCc2ccc(Cl)cc2Cl)n1`, the inhibition was 1.1% (inactive).

For `O=C(NC(=S)N1CCCCC1c1cccnc1)c1ccccc1` (stereo not drawn), the inhibition is -1.5% (inactive).

For the compound `C[C@@H](CN1CCC[C@H]1CN1C(N)=NC[C@@H]1Cc1ccccc1)N1C[C@@H](Cc2ccccc2)N(CCCC2CCCC2)C1=N`, the inhibition is 73.7% (active).

For the compound `CC(Sc1nnc(C2CC2)n1C1CC1)C(=O)Nc1ccc(C(N)=O)cc1` (stereo not drawn), the inhibition was 0.5% (inactive).

As to `CCN(CC)S(=O)(=O)c1ccc(N(C)Cc2ccc(C(F)(F)F)cc2)nc1`, the inhibition was 94% (active).

On to `O=C(NCCNc1ccc([N+](=O)[O-])cc1)c1cccc2c(Br)cccc12`, for which the inhibition is 77.6% (active).

Turning to `CCC1CCCCN1C(=S)NC(=O)c1ccco1` (stereo not drawn), the inhibition was -3.3% (inactive).

On to `COc1ccccc1C(=O)Nc1ccc(Nc2ccccc2)cc1`, for which the inhibition was 0.9% (inactive).

With `Cc1ccc2c(=O)cc(C(=O)NCCc3ccc(S(N)(=O)=O)cc3)oc2c1C`, the inhibition was -0.4% (inactive).

With `CCOc1ccc(S(=O)(=O)Nc2nccs2)cc1`, the inhibition is 0.5% (inactive).

Consider `CC(C)=C1SC(N2CCN(c3ccc(C)c(Cl)c3)CC2)=NC1=O`, for which the inhibition is 2.6% (inactive).

With `O=C(NCCCN1CCOCC1)c1cc(-c2cccc(O)c2)on1`, the inhibition is -0.1% (inactive).

As to `Cc1ccc(-c2nc3c(Cl)cc(C(F)(F)F)cn3c2Cc2cccc(Cl)c2)cc1`, the inhibition was 4.1% (inactive).

Take `O=C(COC(=O)C1CC2C=CC1C2)Nc1ccccc1` (stereo not drawn): the inhibition was -0.1% (inactive).

Turning to `COc1ccccc1CNc1nc(Nc2ccccc2Cl)c2sccc2n1`, the inhibition is 74.5% (active).

Turning to `Clc1ccc(-c2cc(C3CCNCC3)[nH]n2)c(Cl)c1`, the inhibition was 76.8% (active).

Regarding `COC(=O)c1c(C)[nH]c(C(=O)/C=C/c2ccc(Cl)cc2)c1C`, the inhibition is 102% (active).

As for `CCOc1ccc(NC(=O)c2ccc(NC(=O)COC(=O)c3ccc(NC(=O)CC#N)cc3)cc2)cc1`, the inhibition is 0.5% (inactive).

Consider `COC(=O)[C@@]12C[C@@H](CC(=O)NCCCCc3ccccc3)C(=O)N(CCc3ccc(OC)c(OC)c3)C1=CCC(C)(C)C2`, for which the inhibition is -2.6% (inactive).

As to `O=C(O)CSC(NC(=O)c1cccnc1)(C(F)(F)F)C(F)(F)F`, the inhibition was -1.1% (inactive).

For `CCCc1ccc(-c2c(C)sc(NC(=O)c3ccnn3C)c2C#N)cc1`, the inhibition was 99.7% (active).

For `Cc1nc2nc(SCC(=O)Nc3cccc(F)c3)[nH]c2cc1Br`, the inhibition was 63.9% (active).

With `COC(=O)c1ccc(NC(=O)c2ccccc2NS(=O)(=O)c2ccccc2)cc1`, the inhibition is 102% (active).

In the case of `O=C(c1cc(COc2c(F)cccc2F)on1)N1CCSCC1`, the inhibition was 2% (inactive).

As for `CN1CCN(CCNC(=O)Nc2ccccc2[N+](=O)[O-])CC1`, the inhibition is -0.3% (inactive).

Take `CC(=O)c1cccc(NC(=O)[C@@H](NC(N)=O)C(C)C)c1`: the inhibition is 0.5% (inactive).

One may read the inhibition as the relative decrease from the control value, in per cent.
